This passage reports survival results from PubChem BioAssay AID463173 (ICCB-Longwood Screening Facility, Harvard Medical School, 2010).

Out of some 52,000 compounds screened, about 4,300 (8.3%) were called active. The sample holds actives, similar compounds and a random draw of the others, so the mix is not that of the screen. A number with no mark means an inactive call. Cut-off read from the data, not from the text of the source: active = survival mostly below about 52% (no sharp cut-off); inactive = mostly above about 56%.

This assay has as its system DeltatarO mutant. In words: growth inhibition of S. aureus wild type versus tarO mutant, primary screen, teichoic acid synthesis inhibitors, RN4220, OD600 (AID 463173). Particulars: OD600, 18 h, stronger effect = lower value, screened at 18.75 µg/mL (by protocol).
Turning to `Cc1ccc(NC(=O)C2CCCN(S(=O)(=O)c3ccc(F)cc3)C2)cc1` (stereo not given), the survival is 65%.
The value for `CC(C)NC(=O)CCn1c(SCc2c(F)cccc2Cl)nc2c(sc3ccccc32)c1=O` was 67%; that for `CCOC(=O)c1oc2ccc(S(=O)(=O)n3nc(-c4cc(OC)cc(OC)c4)cc3N)cc2c1C` was 111%; that for `CCOC(=O)C1CCCN(c2ncnc3c2nnn3C)C1` (stereo not given) was 117%.
Turning to `CCCCn1c2ccc(F)cc2c2nnc(SCCN(CC)CC)nc21`, the survival is 178%.
In the case of `CCSc1nc2c([nH]c3ccccc32)c(=O)n1-c1ccc(F)cc1`, the survival was 87%.
Regarding `CCCCN1C(=O)C(O)(c2c(C)[nH]c3ccccc23)c2cc(Br)ccc21` (stereo not given), the survival was 27% (active).
The value for `CCN1c2ccccc2-c2nc(SCC(=O)Nc3cccc(C)c3C)ncc2S1(=O)=O` was 101%; that for `Cc1ccc(N2C(=O)CSC23C(=O)N(CC(=O)NC2CCCCC2)c2ccccc23)cc1C` (stereo not given) was 94%; that for `COc1ccc(N(CC(=O)NCc2ccc(F)cc2)S(=O)(=O)c2c(C)n[nH]c2C)cc1` was 79%.
The figure for `O=C1CCCc2cc(S(=O)(=O)NCC3CCC(C(=O)NCc4ccccc4Cl)CC3)ccc2N1` (stereo not given) is 71%; for `CCC(Sc1nc2nccnc2c(=O)n1Cc1ccc(F)cc1)C(=O)NC1CCCCC1` (stereo not given) it is 42% (active).
In the case of `COc1ccc(CCNC(=O)c2cc3c(=O)n4ccccc4nc3n2C)cc1`, the survival is 61%.
The value for `CCOC(=O)N1CCc2c(sc(NCc3sccc3C)c2C(=O)Nc2ccccc2OCC)C1` was 94%; that for `CCCCS(=O)(=O)c1oc(-c2cccs2)nc1S(=O)(=O)c1ccc(F)cc1` was 56%; that for `Cc1ccc(F)cc1NC(=O)CSc1nc(-c2cccs2)cc(C(F)(F)F)n1` was 68%.
The value for `CC(C)CN(CC(C)C)CC(O)Cn1cc(/C=C/C(=O)c2ccccc2)c2ccccc21` (stereo not given) was 38% (active).
The figure for `COc1ccc(-c2cc(C(=O)N3CCN(c4ccccc4)CC3)no2)cc1` is 77%; for `COc1ccc(NC(=O)Cn2nnc(C(=O)Nc3ccc(C)c(F)c3)c2N)cc1Cl` it is 118%; for `CCOc1cccc(C2c3[nH]c4ccccc4c3CCN2C(=O)CCC2CCCC2)c1` (stereo not given) it is 78%.
For `O=C(Nc1c(Cl)cccc1Cl)c1cccc2c1C(=O)N(C1CCCCC1)C2`, the survival is 78%.
Regarding `COc1ccc(C(=O)Nc2ccc(-c3nc4ncccc4o3)cc2C)cc1Br`, the survival is 37% (active).
The value for `CCn1cc(C(=O)NCc2ccc(F)cc2)c(=O)c2cc(S(=O)(=O)N(C)C)ccc21` was 81%; that for `CCOc1ccc(Cn2c(=O)sc3ccccc32)cc1` was 85%.
In the case of `NS(=O)(=O)c1ccc(NC(=O)CCn2c(=O)oc3ccccc32)cc1`, the survival was 73%.
Consider `O=C(NCC1CCCO1)Nc1c[nH]c2c(Cl)cccc2c1=O` (stereo not given), for which the survival is 97%.
Consider `CC(C)(C)OC(=O)N1CCC(c2c(C(=O)Nc3ccc4c(c3)OCCO4)cnn2-c2ccc(Cl)cc2)CC1`, for which the survival is 87%.
The value for `Cc1cccn2c(=O)c(C(=O)NCCc3ccccc3)cnc12` was 58%; that for `Cc1nc2ccn(Cc3ccco3)c(=O)c2cc1C(=O)N1CCN(c2ccc(F)cc2)CC1` was 135%.
The value for `CC1(C)CC(NC(=O)CCCC(=O)O)CC(C)(C)N1` was 81%.
The figure for `CCc1cccc(NC(=O)Cc2nc(-c3ccc(OC)cc3)no2)c1` is 77%.
`COc1ccc(CC(NC(C)=O)C(=O)NC2CCN(c3nc(OC)nc(OC)n3)CC2)cc1` (stereo not given): the survival is 88%.
The figure for `O=C(NCc1ccc(Cl)cc1)c1cc2ccccc2o1` is 61% (active).
The figure for `Cc1c(NC(=O)c2ccc(-c3ccc(F)cc3)o2)cccc1-c1nc2ncccc2o1` is 55%.
The figure for `CC(C)CCNC(=O)c1ccc2c(c1)N(C)C(=O)c1ccccc1S2` is -5% (active); for `O=C(CSc1nc2ccccc2n1CC(=O)N1CCCC1)N1CCCCC1` it is 85%.
`CCNC(=O)c1sc2ccccc2c1Cl`: the survival is 105%.
The value for `COc1ccc(Cn2c(=O)[nH]c3cc(C(=O)N4CCN(c5cccc(OC)c5)CC4)ccc3c2=O)cc1` was 63%.
The figure for `CN1CCN(C(c2ccccc2Cl)c2sc3nc(-c4ccco4)nn3c2O)CC1` (stereo not given) is 131%; for `COCCCNC(=O)c1ccc(-n2c(-c3ccccc3)cc3c2CCCCC3)cc1` it is 39% (active); for `COc1cc(C(=O)Nc2ccc(NC(=O)c3ccc(C(C)(C)C)cc3)cc2)cc(OC)c1OC` it is 132%.
As to `Cc1ccccc1NC(=O)Cn1cc(S(=O)(=O)N2CCCC2)c(S(=O)(=O)N2CCCC2)c1`, the survival was 90%.
With `Cc1ccc(-c2cn3c(n2)sc2cc(C(=O)NCc4cccs4)ccc23)c(C)c1`, the survival was 41% (active).
In the case of `COc1ccc(NC(=O)c2c(NCc3sccc3C)sc3c2CCCCC3)c(OC)c1`, the survival is 85%.
The figure for `CCn1c2c(c(=O)n3ncc(C(=O)Nc4ccc(Cl)cc4C)c13)CN(Cc1ccc(OC)cc1)CC2` is 87%; for `COc1cc2ccccc2cc1C(=O)Nc1ccc2oc(-c3ccccc3)nc2c1` it is 8% (active).
With `COc1ccc(-c2nc(SCC(=O)NCC3CCCO3)c(-c3ccc(C)cc3)[nH]2)cc1OC` (stereo not given), the survival was 66%.
Turning to `COc1cc2nc(NCCC(C)C)n3nc(-c4ccccc4)nc3c2cc1OC`, the survival was 49%.
With `NC(=O)CC(c1ccccc1)c1ccc2c(c1)OCO2` (stereo not given), the survival was 97%.
As to `Cc1cccc(NC(=O)c2ccccc2)n1`, the survival was 93%.
The value for `Cc1ccc(CCNC(=O)C2COc3ccccc3C2)cc1` (stereo not given) was 74%.
Regarding `Cc1cccc(NC(=O)c2cc(S(=O)(=O)N3CCc4ccccc43)ccc2F)c1C`, the survival was 65%.
As to `CC1CCN(S(=O)(=O)c2ccc(C(=O)Nc3nc4ccc(F)cc4s3)cc2)CC1`, the survival is 46% (active).
Turning to `CCc1ccc(-c2cn3nc(CC)sc3n2)cc1`, the survival is 66%.
The value for `O=C(Nc1ccccc1C(F)(F)F)c1cc(-c2ccc3c(c2)OCCO3)on1` was 117%; that for `COc1ccc(-c2nc(S(=O)(=O)c3ccc(C)cc3)c(NCc3ccccc3)o2)cc1` was 67%.
The figure for `O=C(Nc1ccc(F)cc1F)C1CCN(C(=O)c2cnn(-c3ccccc3)c2-n2cccc2)CC1` is 106%; for `CC(=O)c1cc(-c2ccc(F)cc2)n(CC(=O)NCc2ccc(C)cc2)c1C` it is 99%.
The figure for `CCOc1ccc(-c2c(C)nn3c(C)c(C(=O)NCCc4ccccc4)cnc23)cc1OCC` is 54%.
For `COc1ccc(CNC(=O)c2ccc3c(c2)nc2n3CCCCC2)cc1`, the survival was 89%.
